Hits are enriched below; roughly 12% of the tested compounds scored in any of these assays.
AmpC inh no detg = inhibitors of E. coli AmpC beta-lactamase without detergent. P00811. AmpC nitrocefin hydrolysis, absorbance 480 nm, 0.0001% Triton. Potency, µM (series often up to 57.1 µM), most hits filed as inhibitors. hit rate 0.52% among 330,000; also: nearly all actives have a fitted effect of over 20% in size
Target sequence (P00811 whole entry, looked up): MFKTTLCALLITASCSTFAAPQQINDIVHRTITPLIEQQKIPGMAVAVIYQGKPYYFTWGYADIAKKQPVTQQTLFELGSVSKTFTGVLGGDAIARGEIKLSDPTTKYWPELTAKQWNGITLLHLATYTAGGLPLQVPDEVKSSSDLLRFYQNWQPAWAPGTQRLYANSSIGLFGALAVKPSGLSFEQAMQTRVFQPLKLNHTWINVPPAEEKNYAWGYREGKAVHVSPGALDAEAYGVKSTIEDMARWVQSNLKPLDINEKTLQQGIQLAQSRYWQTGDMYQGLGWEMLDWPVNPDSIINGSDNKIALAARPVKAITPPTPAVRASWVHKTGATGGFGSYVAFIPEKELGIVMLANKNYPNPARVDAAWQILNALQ
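AmpC (5.3 nM in the dispensed reagent) in 20 mM phosphate pH 7.0 with 0.01% (detergent screen) or 0.0001% Triton X-100 was preincubated with compounds for 15 min at room temperature. Nitrocefin was then added from an 800 uM solution, and hydrolysis was followed at 480 nm.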
AmpC detergent = inhibitors of E. coli AmpC beta-lactamase with detergent; hit rate 0.041% among 370,000; Potency, µM (titrated, usually from 114 µM), usual class: inhibitors; P00811; AmpC hydrolysis of nitrocefin, absorbance 480 nm, 0.01% Triton; also: nearly all actives have a fitted effect of over 25% in size
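AmpC (5.3 nM in the dispensed reagent) in 20 mM phosphate pH 7.0 with 0.01% (detergent screen) or 0.0001% Triton X-100 was preincubated with compounds for 15 min at room temperature. Nitrocefin was then added from an 800 uM solution, and hydrolysis was followed at 480 nm.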
Pf growth 96h = inhibits malaria parasite growth, 96 h; AID 504834; hit rate 6.9% among 320,000; P. falciparum luciferase reporter growth, 96 h; Potency, µM (doses to about 28.7 µM), usual class: inhibitors
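Compounds incubated with erythrocytes infected by luciferase-expressing P. falciparum (2% hematocrit, 0.05% parasitemia final) for 96 hours, 37 C in 5% CO2. Growth inhibition scored as decreased luciferase luminescence.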
SARS PLP yeast = blocks SARS-CoV papain-like protease in a yeast assay | AID 485353 | Potency, µM (series often up to 32.9 µM), hits mostly activators | hit rate 0.19% among 330,000 | S. cerevisiae expressing SARS-CoV PLpro, growth rescue; calls by dose curve; also: nearly all actives have a fitted effect of over 55% in size
Pf growth 48h = inhibits P. falciparum growth in the first generation, 48 h. hit rate 5.9% among 310,000. AID 504832. Potency, µM (top dose mostly 28.7 µM), hits mostly inhibitors. P. falciparum luciferase growth in erythrocytes, 48 h
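Read-out is firefly luciferase luminescence from an integrated reporter in P. falciparum, so falling signal marks reduced parasite growth. Infected erythrocytes were at 2% hematocrit and 0.1% parasitemia (final) in Albumax-supplemented RPMI 1640.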
Sm TGR inh = inhibitors of Schistosoma mansoni thioredoxin glutathione reductase; Q962Y6; purified TGR, DTNB reduction, TNB absorbance 405 nm; Potency, µM (top dose mostly 114 µM), actives largely listed as inhibitors; hit rate 3% among 360,000; AID 485364; also: nearly all actives have a fitted effect of over 60% in size
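Kinetic colorimetric format: TGR-catalysed, NADPH-driven DTNB reduction monitored via TNB absorbance. Enzyme dispensed at 20 nM; compound exposure 15 min at room temperature before reaction start.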
Large screens that a line does not name were inactive. Unless noted, calls follow the shape of the dose curve; as a rule, active = well fitted curve in the direction sought with a large enough effect; inconclusive = small, poorly fitted or top-dose-only effect, or another doubt; inactive = no such curve, though single readings can be large; an effect the other way counts as inactive or inconclusive.

Cc1cc(C)cc(-n2c(SCC(=O)Nc3nnc(C)s3)nc3c([nH]c4ccccc43)c2=O)c1	none (no result: AmpC inh no detg, Pf growth 96h, SARS PLP yeast, Pf growth 48h)
CCC(=O)N1c2ccccc2CC1C(=O)NCCc1ccccc1C (stereo not drawn)	none (no result: AmpC inh no detg, Pf growth 96h, SARS PLP yeast, Pf growth 48h)
CCCCOC(=O)c1ccc(NC(=O)/C=C/c2cccs2)cc1	AmpC inh no detg inconclusive
COc1ccc(C(=O)OCC(=O)NCc2ccco2)cc1OC	AmpC detergent inconclusive, Sm TGR inh 35.5µM
Cc1ccc(-c2nnc3ccc(SCC(=O)N4CCCc5ccccc54)nn23)cc1	Pf growth 96h 10.4µM, Pf growth 48h inconclusive
CCC/C(O)=C1\C(=O)CCCC1=NCCc1ccc(OCC)c(OCC)c1	Pf growth 48h inconclusive
COc1ccc(C)cc1S(=O)(=O)N1CC(C)OC(C)C1 (stereo not drawn)	Pf growth 96h 11.7µM
Cc1ccc(-n2ncc3c(NCc4ccco4)ncnc32)c(C)c1	AmpC detergent inconclusive, Pf growth 96h inconclusive, Sm TGR inh 40µM
Cc1onc(-c2ccccc2)c1CNC(=O)C1COc2ccccc2O1 (stereo not drawn)	AmpC detergent inconclusive, Pf growth 96h inconclusive, Pf growth 48h 13.1µM
O=C(NC(=S)Nc1ccccc1[N+](=O)[O-])c1ccco1	AmpC detergent inconclusive, Pf growth 96h inconclusive, Sm TGR inh 50µM
O=C(O)/C=C/C(=O)Nc1ccc(S(=O)(=O)Nc2nccs2)cc1	Pf growth 96h 1.7µM
CCC(C(=O)NCCc1ccc(OC)c(OC)c1)n1nc(C)c2sc3ccccc3c2c1=O (stereo not drawn)	none (no result: AmpC inh no detg, Pf growth 96h, SARS PLP yeast, Pf growth 48h)
CC(C)C(=O)Nc1ccc(NC(=S)NC(=O)c2ccccc2F)cc1	Pf growth 96h inconclusive
O=C(Nc1ncccc1O)c1c(O)c2ccccc2[nH]c1=O	none
O=C(/C=C/c1ccco1)N1CCN(S(=O)(=O)c2cccs2)CC1	Pf growth 96h inconclusive, Pf growth 48h inconclusive, Sm TGR inh 3.55µM
CCc1ccc(NC(=O)c2ccc(Cn3nc(N4CCN(c5ccccc5)CC4)ccc3=O)o2)cc1	none (no result: AmpC inh no detg, Pf growth 96h, SARS PLP yeast, Pf growth 48h)
COCc1cc(C)nc(Sc2nc3c(c(=O)n(C)c(=O)n3C)n2C)c1C#N	Pf growth 48h inconclusive, Sm TGR inh inconclusive
COc1ccc(NC(=O)COC(=O)c2cnccn2)cc1Cl	none
COc1ccc(NC(=O)CN(C)C(=O)COc2ccccc2Cc2ccccc2)cc1	Pf growth 96h inconclusive, Pf growth 48h 9.3µM
O=C(C[n+]1cccc2ccccc21)c1ccccc1	Pf growth 96h 13.1µM, Pf growth 48h inconclusive
Cc1onc(-c2ccccc2)c1C(=O)NC(=S)NNC(=O)c1cc(-c2ccc(F)cc2)n[nH]1	AmpC inh no detg 2µM, Pf growth 96h inconclusive
Cn1c(=O)c([N+](=O)[O-])c(NCc2ccccc2)c2ccccc21	AmpC detergent inconclusive, Pf growth 96h 8.3µM
COc1ccc(OCC(O)CN2CCN(c3ccc(Cl)cc3)CC2)cc1 (stereo not drawn)	none
CC(C)CCNC(=O)c1ccc(-c2ccccc2)cc1	none (no result: Sm TGR inh)
O=C(COc1ccc2c(c1)C(=O)CC1(CCCCC1)O2)NCc1ccccc1	Pf growth 96h 3.7µM, Pf growth 48h 8.3µM
O=C(NCc1ccccc1)C1COc2ccccc2O1 (stereo not drawn)	none
C=CCN(CC=C)C(=S)Nc1ccc2nsnc2c1	Pf growth 96h inconclusive, Pf growth 48h 8.3µM, Sm TGR inh inconclusive
CCC(=O)O[C@@]1(C(=O)SCF)[C@@H](C)C[C@H]2[C@@H]3C[C@@H](F)C4=CC(=O)C=C[C@@]4(C)[C@]3(F)[C@@H](O)C[C@]21C	Pf growth 96h 4.05µM, Pf growth 48h 5.73µM (no result: AmpC inh no detg, AmpC detergent, SARS PLP yeast, Sm TGR inh)
CCOc1ccc(C(=O)Nc2cc(C)on2)cc1OCC	Pf growth 48h 12µM
Cc1onc(-c2ccccc2Cl)c1C(=O)Nc1ccccc1N1CCOCC1	Pf growth 96h inconclusive (no result: Pf growth 48h)
O=[N+]([O-])c1cc(C(F)(F)F)cc([N+](=O)[O-])c1NCCCNc1ccc([N+](=O)[O-])c2cccnc12	AmpC detergent inconclusive, Pf growth 96h 4.15µM, Pf growth 48h inconclusive
C[C@H](CO)N1C[C@H](C)[C@@H](CN(C)C(=O)NC2CCCCC2)Oc2c(NC(=O)Nc3ccccc3)cccc2C1=O	none (no result: AmpC detergent, Pf growth 96h, Pf growth 48h, Sm TGR inh)
CCNC(=S)Nc1ccc(N2CCCCC2)cc1	none
COC(=O)c1ccc(NC(=O)CSc2nc(=O)n(Cc3ccco3)c3c2CCC3)cc1	Sm TGR inh inconclusive (no result: AmpC inh no detg, Pf growth 96h, SARS PLP yeast, Pf growth 48h)
CN(CC(=O)Nc1ccc(F)c(F)c1F)C(=O)c1cc(-c2ccncc2)nc2ccccc12	Pf growth 96h inconclusive, Pf growth 48h inconclusive
Cc1ccc(S(=O)(=O)c2cnc(-c3ccccc3)nc2N2CCN(C)CC2)cc1	Pf growth 96h 10.4µM, Pf growth 48h inconclusive
Cc1ccc(CN2CCNC(=O)C2CC(=O)N(C)C(C2CC2)C2CC2)o1 (stereo not drawn)	Pf growth 96h 13µM, Sm TGR inh 25µM
CC(OC(=O)Cn1[nH]c(=O)c2ccccc2c1=O)C(=O)Nc1ccccc1[N+](=O)[O-] (stereo not drawn)	AmpC detergent inconclusive
COCCOC(=O)C1=C(C)N(c2ccccc2)C(=O)NC1c1cccc([N+](=O)[O-])c1 (stereo not drawn)	Pf growth 48h inconclusive
COc1ccc(C2N(C(C)=O)CCCN2S(=O)(=O)c2ccc(C)cc2)cc1 (stereo not drawn)	Pf growth 48h inconclusive
CCOc1ccc(NC(=O)C2CCN(S(=O)(=O)c3c(C)noc3C)CC2)cc1	Pf growth 96h 7.4µM
COCCN(C(=O)CC1C(=O)NCCN1CC(c1ccccc1)c1ccccc1)C(C)C (stereo not drawn)	Pf growth 96h 10µM, Pf growth 48h inconclusive, Sm TGR inh inconclusive
O=C(NCc1ccco1)c1cc(-c2cccs2)nc2ccccc12	Pf growth 96h 19µM, Pf growth 48h inconclusive
COc1ccc(C(=O)O/N=C(\N)c2ccncc2)cc1OC	Pf growth 96h inconclusive, Pf growth 48h inconclusive
CCCc1nn2c(=O)cc(CSCC(=O)Nc3ccc(C)cc3)nc2s1	Pf growth 96h inconclusive
CC(C(=O)NCc1cccs1)n1cccc1 (stereo not drawn)	Pf growth 96h inconclusive
CCC(C)C(=O)N1c2ccccc2C(=C2SC(C(=O)OC)=C(C(=O)OC)S2)C(=S)C1(C)C (stereo not drawn)	Pf growth 96h inconclusive, Pf growth 48h 9.3µM
Cc1ccc(OCCN2CCN(CC(O)Cn3c4ccccc4c4ccccc43)CC2)cc1 (stereo not drawn)	Pf growth 48h 2.62µM
N#C/C(=C/c1cn(-c2ccccc2)nc1-c1cccc(OCc2ccc(F)cc2)c1)C(=O)NCCCn1ccnc1	Pf growth 96h 2.1µM, Pf growth 48h 3.7µM
Cc1ccc(SC[C@H](c2ccccc2)N2CCN(C)CCC2=O)cc1	Sm TGR inh 40µM
CCC(C)C(NC(=O)C1CCC(C)CC1)C(=O)Nc1ccc(OC)cc1 (stereo not drawn)	Pf growth 48h inconclusive

From PubChem BioAssay
